According to article PMC10812921, “Transcriptional Coactivator BOB1 (OBF1, OCA-B) Modulates the Specificity of DNA Recognition by the POU-Domain Factors OCT1 and OCT2 in a Monomeric Configuration”:

The sequences below were run against POU1 (OCT1 POU domain) (human, UniProt P14859 260-458) (assay: EMSA-SELEX-seq; no BOB1; 20 mM Tris-HCl pH 7.6, 140 mM NaCl, 10% glycerol, 0.5 mM EDTA, 0.05% Triton X-100, 0.1 mg/mL BSA, 0.1 mg/mL poly(dI-dC), 5 mM DTT, room temperature, 20 min; high values mean tight binding). Details: protein: recombinant; dsDNA, one strand shown.
Chain of POU1 (OCT1 POU domain) (P14859 260-458): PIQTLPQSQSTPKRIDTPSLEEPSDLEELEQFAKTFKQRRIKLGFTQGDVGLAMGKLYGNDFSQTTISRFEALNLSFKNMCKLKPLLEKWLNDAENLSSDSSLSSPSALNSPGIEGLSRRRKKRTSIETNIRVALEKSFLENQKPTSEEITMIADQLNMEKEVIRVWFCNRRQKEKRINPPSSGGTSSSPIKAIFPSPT
Method in brief: (§1)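 After expression in E. coli BL21, tagged POU-domain proteins were purified under denaturing conditions and then renatured. Each binding reaction held 30 ng protein and 300 ng of a PCR-amplified double-stranded random 35-nt library in 20 μL Tris–HCl pH 7.6 binding buffer, with or without 28 ng coactivator protein, for 20 min at RT. Bands holding complexes were cut from native 6% PAGE, eluted and PCR-amplified across four rounds, and the output was Illumina-sequenced. The value given for binding preference is the share, in percent, of sequenced 8-mers fitting a motif pattern.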
For ATTATAAT, the binding signal was 0.94 % of ANNNNAAN 8-mers.
ACTTAAAT was tested, and the binding signal was 0.0767 % of ANNNNAAN 8-mers.
In the case of ATCTAAAG, the binding signal is reported as 0.0412 % of ANNNNAAN 8-mers.
In the case of AACAAAAA, the binding signal is reported as 0.0831 % of ANNNNAAN 8-mers.
For AATGCAAA, the binding signal was 1.36 % of ANNNNAAN 8-mers.
With ACTGGAAA the binding signal was 0.0362 % of ANNNNAAN 8-mers.
ATATAAAG was tested, and the binding signal was 0.0725 % of ANNNNAAN 8-mers.
For ATCCAAAA, the binding signal was 0.0591 % of ANNNNAAN 8-mers.
With ATAACAAA the binding signal was 0.098 % of ANNNNAAN 8-mers.
With ACGCGAAG the binding signal was 0.0172 % of ANNNNAAN 8-mers.
For AGATTAAA, the binding signal was 0.105 % of ANNNNAAN 8-mers.
In the case of ATTAGAAA, the binding signal is reported as 0.0995 % of ANNNNAAN 8-mers.
AGTAGAAC was tested, and the binding signal was 0.0271 % of ANNNNAAN 8-mers.
In the case of ACGTGAAT, the binding signal is reported as 0.0732 % of ANNNNAAN 8-mers.
With ATCATAAA the binding signal was 0.0736 % of ANNNNAAN 8-mers.
For ATATAAAA, the binding signal was 0.103 % of ANNNNAAN 8-mers.
ATCTGAAA was tested, and the binding signal was 0.0374 % of ANNNNAAN 8-mers.
In the case of ACACCAAA, the binding signal is reported as 0.0149 % of ANNNNAAN 8-mers.
ACCAAAAT was tested, and the binding signal was 0.0446 % of ANNNNAAN 8-mers.
In the case of AACAGAAC, the binding signal is reported as 0.0183 % of ANNNNAAN 8-mers.
For ATAATAAT, the binding signal was 0.273 % of ANNNNAAN 8-mers.
AAAGCAAT was tested, and the binding signal was 0.05 % of ANNNNAAN 8-mers.
AACAAAAG was tested, and the binding signal was 0.0522 % of ANNNNAAN 8-mers.
For ACCCTAAG, the binding signal was 0.0118 % of ANNNNAAN 8-mers.
In the case of ATACGAAA, the binding signal is reported as 0.0698 % of ANNNNAAN 8-mers.
AAAGTAAA was tested, and the binding signal was 0.0988 % of ANNNNAAN 8-mers.
For AGTCGAAG, the binding signal was 0.0305 % of ANNNNAAN 8-mers.
In the case of AGTCTAAG, the binding signal is reported as 0.0236 % of ANNNNAAN 8-mers.
In the case of AACGCAAT, the binding signal is reported as 0.0347 % of ANNNNAAN 8-mers.
In the case of AGTCAAAT, the binding signal is reported as 0.566 % of ANNNNAAN 8-mers.
ATTTTAAG was tested, and the binding signal was 0.108 % of ANNNNAAN 8-mers.
ATGATAAA was tested, and the binding signal was 0.104 % of ANNNNAAN 8-mers.
For ACAATAAT, the binding signal was 0.0778 % of ANNNNAAN 8-mers.
For AAGTTAAA, the binding signal was 0.0858 % of ANNNNAAN 8-mers.
AGTTTAAG was tested, and the binding signal was 0.05 % of ANNNNAAN 8-mers.
With AGAACAAA the binding signal was 0.032 % of ANNNNAAN 8-mers.
ACGCTAAG was tested, and the binding signal was 0.0202 % of ANNNNAAN 8-mers.
For ACATTAAT, the binding signal was 0.165 % of ANNNNAAN 8-mers.
In the case of AGGATAAA, the binding signal is reported as 0.0549 % of ANNNNAAN 8-mers.

Each sequence was assayed against T1, POU2 (OCT2 POU domain) (human, UniProt P09086 175-386) in the same assay as above. Details: protein: recombinant; dsDNA, one strand shown.
T1 sequence: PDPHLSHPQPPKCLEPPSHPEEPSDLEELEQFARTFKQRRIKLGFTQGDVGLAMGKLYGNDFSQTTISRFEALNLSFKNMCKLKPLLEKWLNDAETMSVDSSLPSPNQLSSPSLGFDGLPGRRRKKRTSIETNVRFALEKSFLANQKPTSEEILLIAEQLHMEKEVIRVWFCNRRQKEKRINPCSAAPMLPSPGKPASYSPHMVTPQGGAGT
Method in brief: as §1
For ATTATAAT, the binding signal was 1.04 % of ANNNNAAN 8-mers.
ACTTAAAT was tested, and the binding signal was 0.11 % of ANNNNAAN 8-mers.
For ATCTAAAG, the binding signal was 0.0397 % of ANNNNAAN 8-mers.
For AACAAAAA, the binding signal was 0.0662 % of ANNNNAAN 8-mers.
With AATGCAAA the binding signal was 1.1 % of ANNNNAAN 8-mers.
With ACTGGAAA the binding signal was 0.0328 % of ANNNNAAN 8-mers.
ATATAAAG was tested, and the binding signal was 0.088 % of ANNNNAAN 8-mers.
With ATCCAAAA the binding signal was 0.0414 % of ANNNNAAN 8-mers.
In the case of ATAACAAA, the binding signal is reported as 0.0909 % of ANNNNAAN 8-mers.
With ACGCGAAG the binding signal was 0.0121 % of ANNNNAAN 8-mers.
AGATTAAA was tested, and the binding signal was 0.11 % of ANNNNAAN 8-mers.
ATTAGAAA was tested, and the binding signal was 0.106 % of ANNNNAAN 8-mers.
For AGTAGAAC, the binding signal was 0.0242 % of ANNNNAAN 8-mers.
ACGTGAAT was tested, and the binding signal was 0.107 % of ANNNNAAN 8-mers.
With ATCATAAA the binding signal was 0.0944 % of ANNNNAAN 8-mers.
In the case of ATATAAAA, the binding signal is reported as 0.102 % of ANNNNAAN 8-mers.
ATCTGAAA was tested, and the binding signal was 0.046 % of ANNNNAAN 8-mers.
ACACCAAA was tested, and the binding signal was 0.0184 % of ANNNNAAN 8-mers.
For ACCAAAAT, the binding signal was 0.0397 % of ANNNNAAN 8-mers.
With AACAGAAC the binding signal was 0.0242 % of ANNNNAAN 8-mers.
For ATAATAAT, the binding signal was 0.353 % of ANNNNAAN 8-mers.
With AAAGCAAT the binding signal was 0.0455 % of ANNNNAAN 8-mers.
AACAAAAG was tested, and the binding signal was 0.0518 % of ANNNNAAN 8-mers.
In the case of ACCCTAAG, the binding signal is reported as 0.0178 % of ANNNNAAN 8-mers.
With ATACGAAA the binding signal was 0.0777 % of ANNNNAAN 8-mers.
With AAAGTAAA the binding signal was 0.0714 % of ANNNNAAN 8-mers.
In the case of AGTCGAAG, the binding signal is reported as 0.0357 % of ANNNNAAN 8-mers.
AGTCTAAG was tested, and the binding signal was 0.0322 % of ANNNNAAN 8-mers.
For AACGCAAT, the binding signal was 0.0351 % of ANNNNAAN 8-mers.
AGTCAAAT was tested, and the binding signal was 0.367 % of ANNNNAAN 8-mers.
In the case of ATTTTAAG, the binding signal is reported as 0.131 % of ANNNNAAN 8-mers.
ATGATAAA was tested, and the binding signal was 0.131 % of ANNNNAAN 8-mers.
With ACAATAAT the binding signal was 0.0978 % of ANNNNAAN 8-mers.
With AAGTTAAA the binding signal was 0.0857 % of ANNNNAAN 8-mers.
In the case of AGTTTAAG, the binding signal is reported as 0.0656 % of ANNNNAAN 8-mers.
With AGAACAAA the binding signal was 0.0524 % of ANNNNAAN 8-mers.
In the case of ACGCTAAG, the binding signal is reported as 0.0167 % of ANNNNAAN 8-mers.
For ACATTAAT, the binding signal was 0.215 % of ANNNNAAN 8-mers.
With AGGATAAA the binding signal was 0.0834 % of ANNNNAAN 8-mers.

The sequences below were run against POU1 (OCT1 POU domain);BOB1 (OBF1, OCA-B) (human;human, UniProt P14859;Q16633 260-458;1-256, |) (assay: EMSA-SELEX-seq; with BOB1 (ternary complex band); 20 mM Tris-HCl pH 7.6, 140 mM NaCl, 10% glycerol, 0.5 mM EDTA, 0.05% Triton X-100, 0.1 mg/mL BSA, 0.1 mg/mL poly(dI-dC), 5 mM DTT, room temperature, 20 min; high values mean tight binding). Details: protein: recombinant;recombinant; copies: 1;1; dsDNA, one strand shown.
Method in brief: as §1
For ATTATAAT, the binding signal was 0.163 % of ANNNNAAN 8-mers.
In the case of ACTTAAAT, the binding signal is reported as 0.0714 % of ANNNNAAN 8-mers.
For ATCTAAAG, the binding signal was 0.0503 % of ANNNNAAN 8-mers.
With AACAAAAA the binding signal was 0.121 % of ANNNNAAN 8-mers.
In the case of AATGCAAA, the binding signal is reported as 2.58 % of ANNNNAAN 8-mers.
ACTGGAAA was tested, and the binding signal was 0.0375 % of ANNNNAAN 8-mers.
With ATATAAAG the binding signal was 0.0597 % of ANNNNAAN 8-mers.
ATCCAAAA was tested, and the binding signal was 0.0722 % of ANNNNAAN 8-mers.
ATAACAAA was tested, and the binding signal was 0.1 % of ANNNNAAN 8-mers.
In the case of ACGCGAAG, the binding signal is reported as 0.0168 % of ANNNNAAN 8-mers.
In the case of AGATTAAA, the binding signal is reported as 0.0648 % of ANNNNAAN 8-mers.
ATTAGAAA was tested, and the binding signal was 0.0738 % of ANNNNAAN 8-mers.
In the case of AGTAGAAC, the binding signal is reported as 0.0242 % of ANNNNAAN 8-mers.
For ACGTGAAT, the binding signal was 0.0558 % of ANNNNAAN 8-mers.
With ATCATAAA the binding signal was 0.0425 % of ANNNNAAN 8-mers.
For ATATAAAA, the binding signal was 0.101 % of ANNNNAAN 8-mers.
With ATCTGAAA the binding signal was 0.0472 % of ANNNNAAN 8-mers.
For ACACCAAA, the binding signal was 0.0121 % of ANNNNAAN 8-mers.
For ACCAAAAT, the binding signal was 0.055 % of ANNNNAAN 8-mers.
In the case of AACAGAAC, the binding signal is reported as 0.018 % of ANNNNAAN 8-mers.
In the case of ATAATAAT, the binding signal is reported as 0.11 % of ANNNNAAN 8-mers.
AAAGCAAT was tested, and the binding signal was 0.0652 % of ANNNNAAN 8-mers.
AACAAAAG was tested, and the binding signal was 0.0741 % of ANNNNAAN 8-mers.
ACCCTAAG was tested, and the binding signal was 0.0133 % of ANNNNAAN 8-mers.
ATACGAAA was tested, and the binding signal was 0.0698 % of ANNNNAAN 8-mers.
For AAAGTAAA, the binding signal was 0.114 % of ANNNNAAN 8-mers.
In the case of AGTCGAAG, the binding signal is reported as 0.023 % of ANNNNAAN 8-mers.
For AGTCTAAG, the binding signal was 0.0343 % of ANNNNAAN 8-mers.
For AACGCAAT, the binding signal was 0.0242 % of ANNNNAAN 8-mers.
AGTCAAAT was tested, and the binding signal was 1.18 % of ANNNNAAN 8-mers.
For ATTTTAAG, the binding signal was 0.0964 % of ANNNNAAN 8-mers.
For ATGATAAA, the binding signal was 0.0644 % of ANNNNAAN 8-mers.
In the case of ACAATAAT, the binding signal is reported as 0.0515 % of ANNNNAAN 8-mers.
AAGTTAAA was tested, and the binding signal was 0.0901 % of ANNNNAAN 8-mers.
AGTTTAAG was tested, and the binding signal was 0.0519 % of ANNNNAAN 8-mers.
In the case of AGAACAAA, the binding signal is reported as 0.032 % of ANNNNAAN 8-mers.
With ACGCTAAG the binding signal was 0.0242 % of ANNNNAAN 8-mers.
ACATTAAT was tested, and the binding signal was 0.0777 % of ANNNNAAN 8-mers.
With AGGATAAA the binding signal was 0.0609 % of ANNNNAAN 8-mers.
